Compound activity from PubChem.
NPC1 prom act: qHTS Assay for NPC1 Promoter Activators. AID 485313, 2010. actives 2.4% (n = 320,000). Huh7 NPC1 promoter luciferase reporter, 24 h. Potency, µM (top dose mostly 9.22 µM), usual class: activators; also: nearly all actives have a fitted effect of over 60% in size
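In 1536-well qHTS, Huh7 cells harboring an NPC1 promoter–luciferase construct received compound for 24 h; activation was quantified by luminescence following luciferase reagent addition.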
FLuc modulator: qHTS profiling assay for firefly luciferase inhibitor/activator using purifed enzyme and Km concentrations of substrates (counterscreen for miR-21 project); Potency, µM (top dose mostly 57.5 µM), usual class: inhibitors; purified FLuc, Km substrates, luminescence inhibition; actives 6.9% (n = 360,000); also: nearly all actives have a fitted effect of over 55% in size
Target sequence (P08659 whole entry, looked up): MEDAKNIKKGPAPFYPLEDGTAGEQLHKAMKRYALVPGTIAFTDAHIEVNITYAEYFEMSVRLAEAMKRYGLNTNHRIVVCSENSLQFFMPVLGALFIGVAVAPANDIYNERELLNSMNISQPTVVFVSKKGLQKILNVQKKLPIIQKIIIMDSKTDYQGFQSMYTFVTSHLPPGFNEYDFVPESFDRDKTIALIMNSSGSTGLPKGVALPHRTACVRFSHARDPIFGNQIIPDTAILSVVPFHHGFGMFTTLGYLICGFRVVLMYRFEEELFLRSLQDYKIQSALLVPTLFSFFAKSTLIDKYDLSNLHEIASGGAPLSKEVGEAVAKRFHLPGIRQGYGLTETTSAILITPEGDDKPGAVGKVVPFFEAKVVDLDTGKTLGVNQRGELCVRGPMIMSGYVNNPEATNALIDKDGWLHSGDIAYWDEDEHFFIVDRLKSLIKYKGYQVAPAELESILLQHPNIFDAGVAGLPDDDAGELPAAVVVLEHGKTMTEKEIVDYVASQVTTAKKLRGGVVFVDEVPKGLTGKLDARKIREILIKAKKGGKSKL
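Purified P. pyralis luciferase, 10 nM final, with Km-level 10 uM D-luciferin and 10 uM ATP in 50 mM Tris acetate pH 7.5, 10 mM Mg acetate, 0.01% Tween-20, 0.05% BSA; 6-point qHTS titration about 60 µM downward; luminescence read.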
Rab9 promoter act: qHTS Assay for Rab9 Promoter Activators; actives 2.8% (n = 320,000); AID 485297, 2010; Potency, µM (top dose mostly 9.22 µM), usual class: activators; Huh7 Rab9 promoter-luciferase reporter, luminescence, 24 h; also: nearly all actives have a fitted effect of over 60% in size
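Steps: seed 1500 Huh7 Rab9-luc cells per well, rest 2 h at 37 °C; add compound in DMSO; incubate 24 h; add luciferase reagent, 10 min ambient; read luminescence.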
ELG1 genotoxic: qHTS screen for small molecules that induce genotoxicity in human embryonic kidney (HEK293T) cells expressing luciferase-tagged ELG1. HEK293T ELG1-luciferase reporter, luminescence, 16 h. Potency, µM (series often up to 46 µM), usual class: activators. actives 1.3% (n = 330,000); also: nearly all actives have a fitted effect of over 60% in size
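Cells (2,000/well) expressing the ELG1-luciferase fusion are dosed by pin tool and kept 16 hr at 37 °C, 5% CO2. Signal comes from ONE-Glo luciferase reagent after 30 min at room temperature.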
ELG1 DNA repair: qHTS screen for small molecules that inhibit ELG1-dependent DNA repair in human embryonic kidney (HEK293T) cells expressing luciferase-tagged ELG1; HEK293T ELG1-luciferase reporter, luminescence, 16 h; DNA damage induced by 5-fluorouridine; Potency, µM (doses to about 46.1 µM), most hits filed as inhibitors; actives 2.3% (n = 330,000); AID 504467, 2011; also: nearly all actives have a fitted effect of over 55% in size
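5-Fluorouridine DNA damage + compound/DMSO, 2,000 cells/well, 16 h, 37 °C/5% CO2. ONE-Glo, 30 min RT, luminescence. Readout = decrease in reporter signal.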
SMN2 splice enh: qHTS Assay for Enhancers of SMN2 Splice Variant Expression. AID 1458, 2008. Potency, µM (doses to about 46.1 µM), most hits filed as activators. HEK293 SMN2-luciferase splicing reporter, luminescence, 30-36 h. actives 2.8% (n = 210,000); also: nearly all actives have a fitted effect of over 55% in size
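qHTS luciferase splicing reporter: luminescence rises when SMN2 exon 7 is included in transfected HEK293 cells. Compound exposure lasted 30-36 h at 37C, with 4.5 mM final sodium butyrate as control, followed by a ONE-Glo read.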
Hits are given with their value; n = inactive; u = inconclusive; x = not tested or not shown; [ ] = remark or other dose. In the library only some 9.3% were active in any assay of this set; here they are far more common. Calls follow the shape of the dose curve; as a rule, active = well fitted curve in the direction sought with a large enough effect; inconclusive = small, poorly fitted or top-dose-only effect, or another doubt; inactive = no such curve, though single readings can be large; an effect the other way counts as inactive or inconclusive.

SMILES | NPC1 prom act | FLuc modulator | Rab9 promoter act | ELG1 genotoxic | ELG1 DNA repair | SMN2 splice enh
COc1cc(Cl)ccc1OCc1cc(C(=O)N(C)CCc2cnn(C)c2)no1 | u | 12µM | u | n[9.26 µM] | u | x
COc1ccccc1NC(=O)c1cc2ccccc2o1 | u | 6.7µM | u | u | u | 22µM
COc1ccc(N2C(=O)CC(NC3CC3)C2=O)cc1 (centres undefined) | n | n | n | n | n | n
COc1cc(OC)cc(C(=O)Nc2cc(-c3nc4ccccc4s3)ccc2OC)c1 | x | u | x | x | x | n
CCc1nnc(NC(=O)CC(C)c2ccccc2)s1 (centres undefined) | n | n | n | n | n | x
Cc1ccnc(NC(=O)c2ccc(Cl)c(NC(=O)C(C)Oc3ccccc3)c2)c1 (centres undefined) | n | u | n | n | u | x
Cc1ccc(C)c(NC(=S)NC(NC(=O)N(C)C)C(Cl)(Cl)Cl)c1 (centres undefined) | n | n | n | n | n | n
O=C(COc1ccc(Cl)cc1Cl)N1CCCN(C(=O)COc2ccc(Cl)cc2Cl)CC1 | n | n | n | n | u | n
COc1ccc(NC(=O)O/N=C/c2ccc(Br)cc2)cc1 | n | 26.9µM | n | n | n | x
CC1(C(=O)Nc2nnc(C(C)(C)C)s2)Cc2ccccc2C(=O)O1 (centres undefined) | n | n | n | n | n | n
Cc1ccc2nc(Cn3cc(C(F)(F)F)ccc3=O)cc(=O)n2c1 | n | n | n | n | n | n
O=C(Nc1nc(-c2nc3ccccc3s2)cs1)C1COc2ccccc2O1 (centres undefined) | n | 19µM | n | n | u | 25µM
CCN(c1ccccc1)c1nc2ccsc2c(=O)s1 | n | u | n | u | n | n
Cc1cc(O)ccc1Nc1nc(-c2cccnc2)cs1 | u | 6µM | n | n | u | x
COc1ccc(-c2ccc(-c3noc(-c4ccccc4OC)n3)c(OC)n2)cc1 | n | n | n | n | n | n
O=C(Cc1ccccc1)NCc1ccc2c(c1)OCO2 | 2.8µM | 7.6µM | u | 15µM | u | n
O=[N+]([O-])c1ccccc1NC(=S)N/N=C/c1ccc(O)c(O)c1 | u | 19µM | u | 3.7µM | u | x
CN(Cc1ccco1)C(=O)c1c[nH]c2ccc(S(=O)(=O)Nc3ccc4c(c3)OCCO4)cc2c1=O | n | n | n | n | n | n
O=C(Cc1ccccc1)Nc1cccc(-c2nc3cccnc3s2)c1 | x | n | x | x | x | x
N#Cc1ccc(NC(=O)COC(=O)C2Cc3ccccc3CN2C(=O)c2ccccc2)cc1 (centres undefined) | n | n | n | n | 10.3µM | n
O=C(/C(=C/c1ccccc1Cl)c1ccccc1)N1CCOCC1 | n | n | n | n | n | n
CC(=O)Oc1ccc(N2C(=O)C3C4C=CC(CO)(O4)C3C2=O)cc1 (centres undefined) | n | u | n | n | n | n
COc1cc(N)c(Cl)cc1C(=O)OCC(=O)N1CCc2ccccc21 | n | n | n | n | n | x
Cc1cc(Nc2ccccc2)n(C(=O)c2ccccc2)n1 | n | 12µM | n | u | u | n
CCc1ccccc1NC(=O)C1CCN(c2cnccn2)CC1 | n | n | n | n | n | x
SMILES | NPC1 prom act | FLuc modulator | Rab9 promoter act | ELG1 genotoxic | ELG1 DNA repair | SMN2 splice enh
Cc1nc2nc(NC(=O)c3ccco3)nn2c(C)c1Cl | 3.55µM | u | 3.16µM | 18.3µM | u | x
O=C(c1ccc2nc(Cc3cccc(Cl)c3)oc2c1)N1CCOCC1 | u | 16.9µM | u | u | u | x
O=C(Nc1ccc(O)cc1)/C(=C\C=C\c1ccccc1)NC(=O)c1ccccc1 | n | 9.5µM | n | n | u | x
COc1ccccc1NS(=O)(=O)c1ccc(N/N=C/c2ccccc2OCC(=O)O)c([N+](=O)[O-])c1 | n | u | n | n | n | x
COc1ccc(NS(=O)(=O)c2cccc(C(=O)N/N=C(\C)c3ccncc3)c2)cc1 | n | n | n | n | n | n
COc1ccc(C(=O)NNC(=S)Nc2ccccc2)cc1 | 2.51µM | 10.7µM | 0.562µM | u | u | 11.2µM
Cc1cccc(-n2ncc3c(N4CCC(C)CC4)ncnc32)c1 | 1.1µM | 1.9µM | 0.89µM | u | u | 2.5µM
Cn1c(N)c(C(=O)CCl)c(=O)n(Cc2ccccc2)c1=O | n | n | n | n | 21µM | n
COc1cc(C(=O)NC2CCN(CC(=O)NC3CCCCC3)CC2)cc(OC)c1OC | n | n | n | n | n | x
CC1CN/C(=C\C(=O)c2ccc(Cl)cc2)C(=O)N1 (centres undefined) | 0.4µM | 2.4µM | 0.5µM | u | u | 3.2µM
O=C(NCCc1ccccn1)c1ccc(OC(F)F)cc1 | 1.4µM | 11µM | 0.79µM | u | u | 11µM
CCCOc1cccc(-c2cc(C(=O)N/N=C/c3ccccn3)c3ccccc3n2)c1 | n | 3.8µM | n | u | n | x
CCCC(=O)Nc1ccc(N2CCOCC2)cc1 | n | n | n | n | n | n
O=C(CCCN1C(=O)c2ccccc2C1=O)Nc1ccc(S(=O)(=O)N2CCCCC2)cc1 | n | n | n | n | n | n
CCCn1nnc(NC(=O)c2cccc(OCC)c2)n1 | u | 17µM | u | 18µM | u | 18µM
O=C(c1ccccc1)N1CCc2ccccc21 | n | n | n | n | n | n
C/C(=N\Nc1cc(N2CCOCC2)ncn1)c1cccc([N+](=O)[O-])c1 | n | n | n | n | n | 11µM
COc1ccc(-c2nnc(SCC(=O)NC3CCCCC3)o2)cc1 | n | u | n | n | n | x
CCN1C(=O)[C@@H]2[C@H](C1=O)[C@@H]1C(=O)Nc3ccccc3C(=O)N1[C@@H]2c1ccc(Br)cc1 | n | n | n | n | n | x
COc1ccc(NC(=O)CN2CCN(C3c4ccccc4-c4ccccc43)CC2)cc1 | n | n | n | n | 6.51µM | n
CN(C)C(=O)Cn1c(SCC(=O)NCc2ccc3c(c2)OCO3)nc2ccccc21 | n | n | n | n | n | n
Cc1c(C(=O)Nc2ccc3c(c2)OCCO3)cnn1C | u | 11µM | u | 3.7µM | u | x
COC(=O)c1ccc(NC(=O)c2cn(-c3cccc(C)n3)cn2)cc1 | n | n | n | n | n | n
COc1ccc(NC(=O)COc2ccc(C)cc2)c([N+](=O)[O-])c1 | 2.8µM | u | u | 21µM | u | n
COc1ccc(Cc2nc3ccc(C(=O)N4CCCC4)cc3o2)cc1 | 3.16µM | 13.5µM | 2.24µM | u | u | x
Clc1ccc(N=C2SCC3CCCCN23)cc1 (centres undefined) | 4µM | 9.5µM | 2.5µM | n | u | x
Cc1ccc(-c2csc3nc(SCC(=O)N(C)C)n(Cc4ccccc4)c(=O)c23)cc1 | n | n | n | n | 21µM | n
S=C(NCCc1ccccc1)N/N=C/c1cccc(Cl)c1Cl | n | n | n | n | n | n
N#C/C(=C\c1ccncc1)c1ccc(NC(N)=O)cc1 | n | n | n | n | u | x
